# High-throughput results as filed in PubChem BioAssay.
# A selection: hits, their analogues and other compounds. The true share with any hit is near 2.5%.
# L3MBTL1 inh: inhibitors of human L3MBTL1; Potency, µM (top dose mostly 57.1 µM), for inactives: top-dose activity, negative = inhibition, actives largely listed as inhibitors; AlphaScreen L3MBTL1–H3K9me1 peptide binding; AID 485360; 230,000 compounds, 0.66% hits; Q9Y468; note: % is set by controls: 0 for no effect and ±100 for the full control effect; nearly all actives have a fitted effect of over 60% in size
#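 Read-out is AlphaScreen signal from streptavidin donor and nickel chelate acceptor beads (10 ug/mL final each) bridging L3MBTL1 (50 nM) and biotinylated K9-monomethylated H3(1-15) peptide (75 nM), after 30 min compound exposure at room temperature.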
# POLB inh: blocks human DNA polymerase beta activity. P06746. Potency, µM (series often up to 114 µM), without a hit: at the highest dose activity change, negative = inhibition, hits mostly inhibitors. 340,000 compounds, 1.3% hits. Pol beta primer extension/strand displacement, fluorescence kinetic; note: % is set by controls: 0 for no effect and ±100 for the full control effect
#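 Curves were derived by four-parameter Hill fits of normalized qHTS data. The kinetic fluorescent primer-extension read was taken at 0 and 10 min after 50 nM substrate, following a 15 min room-temperature preincubation of 10 nM enzyme with compounds.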
# POLI inh: inhibitors of human DNA polymerase iota; 390,000 compounds, 1% hits; Potency, µM (titrated, usually from 115 µM), for inactives: top-dose activity, negative = inhibition, actives largely listed as inhibitors; Q9UNA4; Pol iota fluorescent replication assay, 10 min
#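 Fluorescent replication assay read twice, at 0 min and 10 min after adding 50 nM (final) substrate. Enzyme (10 nM) and compounds were first incubated 15 min at room temperature; enzyme-free buffer wells were negative controls.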
# APEX1 inh: blocks human APE1 abasic DNA cleavage; 350,000 compounds, 0.35% hits; Potency, µM (top dose mostly 65.8 µM), for the others: at the top dose activity change, negative = inhibition, usual class: inhibitors; recombinant APE1, TAMRA/BHQ-2 abasic DNA cleavage fluorescence;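 note: plate controls were vehicle for no effect and reference inhibitor for full effect; nearly all actives have a fitted effect of over 55% in size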
#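 APE1 at 0.75 nM preincubated 15 min at room temperature with compound. Reaction then started with 50 nM double-stranded THF-abasic substrate labelled with TAMRA/BHQ-2, and 525/598 nm fluorescence read kinetically. Activity taken as third-minus-first read difference, normalized to DMSO and NSC13755 controls.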
# POLH inh: DNA polymerase eta (human) inhibition. Q9Y253. recombinant Pol eta, fluorescent DNA replication assay. Potency, µM (titrated, usually from 114 µM), without a hit: at the highest dose activity change, negative = inhibition, usual class: inhibitors. 390,000 compounds, 1.2% hits; note: % is set by controls: 0 for no effect and ±100 for the full control effect
#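 Fluorescent replication assay: 50 nM final substrate added after a 15 min room-temperature compound preincubation with 10 nM enzyme. Signal taken at 0 min and again at 10 min.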
# POLK inh: inhibitors of human DNA polymerase kappa; Potency, µM (doses to about 107 µM), for the others: at the highest dose activity, negative = inhibition, actives largely listed as inhibitors; 400,000 compounds, 0.53% hits; purified Pol kappa, fluorescent DNA synthesis assay, 10 min; Q9UBT6; note: % is set by controls: 0 for no effect and ±100 for the full control effect
# Target sequence (Q9UBT6 whole entry, looked up): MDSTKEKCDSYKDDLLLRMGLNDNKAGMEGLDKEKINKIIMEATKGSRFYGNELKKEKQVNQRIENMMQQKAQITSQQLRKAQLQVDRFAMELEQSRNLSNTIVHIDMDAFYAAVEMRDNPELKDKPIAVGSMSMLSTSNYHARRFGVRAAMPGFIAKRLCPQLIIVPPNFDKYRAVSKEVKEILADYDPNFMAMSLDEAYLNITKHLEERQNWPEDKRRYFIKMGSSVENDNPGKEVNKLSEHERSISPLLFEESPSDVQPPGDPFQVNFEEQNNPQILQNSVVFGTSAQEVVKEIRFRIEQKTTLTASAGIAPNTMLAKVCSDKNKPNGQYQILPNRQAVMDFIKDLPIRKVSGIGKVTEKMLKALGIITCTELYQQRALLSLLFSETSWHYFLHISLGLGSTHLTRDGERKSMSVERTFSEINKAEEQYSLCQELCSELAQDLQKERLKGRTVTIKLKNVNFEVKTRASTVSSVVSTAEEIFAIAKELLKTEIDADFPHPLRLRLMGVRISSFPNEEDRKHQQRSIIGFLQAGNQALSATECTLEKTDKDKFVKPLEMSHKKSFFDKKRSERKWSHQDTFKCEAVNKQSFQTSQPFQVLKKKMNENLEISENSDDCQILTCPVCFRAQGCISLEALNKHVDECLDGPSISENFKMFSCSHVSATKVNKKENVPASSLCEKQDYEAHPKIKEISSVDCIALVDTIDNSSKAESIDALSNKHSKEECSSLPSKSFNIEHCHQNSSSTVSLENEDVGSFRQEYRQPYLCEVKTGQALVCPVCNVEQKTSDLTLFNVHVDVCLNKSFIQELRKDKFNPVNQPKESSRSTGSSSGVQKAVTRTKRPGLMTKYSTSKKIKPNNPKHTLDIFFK
#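 Fluorescent qHTS in 1536-well format: enzyme (10 nM) and compound sat 15 min at room temperature before 50 nM substrate (final) was added. Signal taken at 0 and 10 min; no-enzyme buffer wells were negative controls.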
# An asterisk follows results filed as active; ? = inconclusive; · = no result shown; [ ] = remark or other dose. Calls come from the whole dose curve; as a rule, active = well fitted curve in the direction sought with a large enough effect; inconclusive = small, poorly fitted or top-dose-only effect, or another doubt; inactive = no such curve, though single readings can be large; an effect the other way counts as inactive or inconclusive. Potency is the fitted concentration of half-maximal effect.
SMILES,L3MBTL1 inh,POLB inh,POLI inh,APEX1 inh,POLH inh,POLK inh
CN(Cc1ccccc1)C(=O)c1c[nH]c2ccc(S(=O)(=O)Nc3ccccc3F)cc2c1=O,·,25µM*,-32%,·,?,?
CC(/C=N/NC(=O)CSc1nc2ccccc2n1C)=C\c1ccco1,-15%,?,56µM*,-8%,14µM*,?
COc1cc(/C=C/C(=O)O)cc(S(=O)(=O)Nc2ccccc2Cl)c1OC,14%,34%,2%,3%,-10%,-9%
COC(=O)c1cccc(-n2c(C)cc(C=O)c2C)c1,-5%,12%,7%,2%,-17%,-8%
C/C=C\C(=O)Nc1cccc(C2=NOC3(C2)C[C@H](C(N)=O)N(C(=O)/C=C/CC)C3)c1 (some centres not stated),·,32%,13%,-4%,3%,-1%
Cc1ccc2c(c1)C(=O)OC(C(=O)Nc1ccccc1C(=O)O)C2 (configuration not stated),·,9%,2%,·,-11%,-2%[60.1 µM]
COc1cc(CNC[C@H]2O[C@@H](n3ccc(N)nc3=O)[C@H](O)[C@@H]2O)ccc1OCc1cccc(Cl)c1,·,·,·,·,-14%,·
NC(=S)Nc1cccc2cccnc12,4%,-11%,21%,10%,-17%,-5%
CCOc1cc(/C=C2/SC(=S)N(CC3CCCO3)C2=O)ccc1O (configuration not stated),-25%,?,28µM*,-10%,-19%,-18%
CCn1c(N)[n+](CC(=O)Nc2ccc(SC(F)F)cc2)c2ccccc21,·,-8%,42%,-2%,-10%,-4%
CCCCCCCCN(CCCCCCCC)c1ccc(/C=C/c2ccnc3ccccc23)cc1,·,·,-11%,·,·,-6%
Nc1ncnc2c1nc(N1CCCCC1)n2[C@@H]1O[C@@H]2COP(=O)(O)O[C@H]2[C@H]1O,·,·,·,-3%,·,8%[60.1 µM]
CC(C)CSC1=NSC2=NC(=O)/C(=C\c3ccccc3)C(=N)N12,·,1%,?,2%,-28%,-2%
C[C@@H]1CN([C@H](C)CO)C(=O)c2c(c3ccccc3n2C)-c2ccccc2CO[C@@H]1CN(C)S(=O)(=O)c1cccs1,·,·,·,·,-18%,·
Cc1nc(-c2ccc(S(=O)(=O)N3CCN(c4cccc(C)c4C)CC3)cc2)co1,·,21%,-9%,-18%,-7%,-12%
COc1ccc(Br)cc1/C=C/C(=O)c1ccc(NC(C)=O)cc1,3%,20%,100µM*,-1%,?,-19%
Nc1cccc(/C=C/c2ccnc3ccccc23)c1,·,·,24%,·,·,-18%
COc1ccc(S(N)(=O)=O)cc1C(=O)OCC(=O)N1CC(=O)Nc2ccccc21,4%,·,52%,2%,-3%,-16%
CN(C)c1ccc(C(=C2C=CC(=[N+](C)C)C=C2)c2ccc(N(C)C)cc2)cc1,·,·,-7%,?,·,?
CN(C(=O)CCCOc1ccc2[nH]c(=O)ccc2c1)C1CCCCC1,·,14%[57.1 µM],4%[58.9 µM],-2%,-3%[57.1 µM],-9%[60.1 µM]
O=C(O)c1ccc(-n2ncc3c2/C(=C\c2cccc([N+](=O)[O-])c2)CC3)cc1,·,·,?,·,?,-11%
CC(=O)Nc1ccc(-c2ccc3nnc(C)n3n2)cc1,·,19%,51%,7%,-15%,0%
FC(F)(F)c1cccc(N2CCC(N=CN3CCCCCC3)=N2)c1,·,9%,-12%,-6%,89µM*,-12%
O=C(CC(NCc1ccccn1)C(=O)O)Nc1ccccc1Cl (configuration not stated),20µM*,-2%,?,?,-8%,7%
O=C(/C=C/c1ccco1)NC(=S)Nc1cc(-c2nc3ccccc3s2)ccc1Cl,?,-3%,?,5%,22µM*,-23%
SMILES,L3MBTL1 inh,POLB inh,POLI inh,APEX1 inh,POLH inh,POLK inh
O=C(Cn1cnc2c(oc3ccccc32)c1=O)NCc1ccccc1,3%,25µM*,-1%,-6%,5%,3%
COc1ccccc1/C=C/C=N/NC(=O)c1cc(-c2ccco2)[nH]n1,?,25µM*,?,?,?,?
O=C(Nc1ccnn1C1CCN(Cc2c[nH]c3ccccc23)CC1)c1ccccc1,·,1%,27%,-6%,-10%,5%
CCCCCOc1ccc(/C=c2\sc3nc(=O)c(-c4ccccc4)nn3c2=O)cc1OC,-1%,-8%,7%,?,-3%,-19%
COc1ccc(/C=N/NC(=O)c2ccc(NC(=O)c3cccc([N+](=O)[O-])c3)cc2)c(C(=O)O)c1OC,·,71µM*,?,-15%,79µM*,0%
Cc1ccc(O)c(C(=O)c2cc(C#N)c(=O)n(-c3nccs3)c2)c1,-11%,25µM*,?,0%,40µM*,-43%
NNc1ccccc1C(F)(F)F,?,20µM*,69%,35µM*,4%,-3%
COc1cc(/C=C2\S/C(=N/S(=O)(=O)c3ccccc3)NC2=O)c([N+](=O)[O-])cc1OC,9%,21%,?,-9%,22µM*,-30%
CCOC(=O)C1CCN(c2ncnc3c2cnn3C)CC1,·,79µM*,-7%,-15%,-7%,-5%
COc1cccc(NC(=O)CN2C(=O)COc3ccc(S(=O)(=O)N4CCC(C)CC4)cc32)c1,·,12%,8%,-15%,-8%,-1%
CC(=O)Nc1nnc(SCc2cc(=O)c3cccc(Cl)c3[nH]2)s1,·,5%,89µM*,·,-15%,-2%[60.1 µM]
CCOC(=O)Cc1cn2c(=O)cc(CSCC(=O)Nc3ccc(C)c(C)c3)nc2s1,-13%,?,?,-2%,89µM*,-20%
O=C(N/N=C/c1ccccc1C(=O)O)c1cc(-c2ccc3c4c(cccc24)CC3)n[nH]1,-21%,56µM*,56%,15%,?,-4%
O=Nc1nc2ncccn2c1-c1ccccc1,·,·,22µM*,·,-5%,-16%
COc1ccc(OC)c(C2Nc3c(Cl)ccc(C(=O)O)c3C3C=CCC32)c1 (configuration not stated),-14%,1%,53%,-5%,-8%,-13%
CC(=O)c1c(C)[nH]c(C(=O)OC(C)C(=O)Nc2ccc(C)c(S(=O)(=O)N3CCOCC3)c2)c1C (configuration not stated),-6%,·,-15%,-10%,-6%,-2%
COc1cc2c(cc1OC)-c1cc(NCc3ccccn3)nc(=O)n1CC2,?,1%,2.5µM*,-1%,-5%,-1%
CN(Cc1ccco1)C(=O)CCc1nc2sc3c(c2c(=O)[nH]1)CCCC3,·,8%,45µM*,0%,?,?
